From PubChem BioAssay (Tox21)
Where “and” joins values, the source holds several entries; their conditions need not be identical. Identical values can stand only once. Results filed as inconclusive are left out. Some structures have more than one record in an assay (separate samples or runs), and their calls can disagree. Calls of active or inactive are those of the source. Calls come from the whole dose curve; as a rule, active = well fitted curve in the direction sought with a large enough effect in the repeat runs; inconclusive = weak or mixed curves; inactive = no such curve, though single readings can be large; an effect the other way counts as inactive or inconclusive.

Columns and labels:
[1] = A CellTox Green Cytotoxicity Assay to monitor cytotoxicity in HEK293 cells - 40 hour (AID 1224871); note: nearly all actives have a fitted effect of over 45% in size; note: potency is the fitted concentration of half-maximal effect
Procedure, shortened: (§1)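 Each value comes from one timepoint of a single continuous run in which HEK293 cells with CellTox Green were exposed to compound for up to 40 h at 37 C, dye fluorescence rising with cell death.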

[2] = qHTS RealTime-Glo MT Cell Viability Assay in HEK293 cells - 16 hour (AID 1224872); note: nearly all actives have a fitted effect of over 50% in size; note: potency is the fitted concentration of half-maximal effect; for activity change, negative = cytotoxicity: top concentration of the series differs between compounds
Procedure, shortened: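 Luminescence generated by NanoLuc from substrate produced by living HEK293 cells served as the viability signal. Each value reflects the reading at its stated time point during continuous 40 h compound exposure at 37 C.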

[3] = qHTS RealTime-Glo MT Cell Viability Assay in HepG2 cells - 8 hour (AID 1224873); note: nearly all actives have a fitted effect of over 55% in size
Procedure, shortened: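 Real-time viability: cells seeded at 600 per well together with NanoLuc and cell-permeant prosubstrate, compounds added after 5 h incubation. Luminescence tracked at 0, 8, 16, 24, 32 and 40 h of exposure.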

[4] = A CellTox Green Cytotoxicity Assay to monitor cytotoxicity in HEK293 cells - 24 hour (AID 1224875); note: nearly all actives have a fitted effect of over 45% in size; note: potency is the fitted concentration of half-maximal effect; for activity change: series mostly up to about 77 µM
Procedure, shortened: as §1

[5] = A CellTox Green Cytotoxicity Assay to monitor cytotoxicity in HepG2 cells - 16 hour (AID 1224876); note: nearly all actives have a fitted effect of over 45% in size; note: potency is the fitted concentration of half-maximal effect
Procedure, shortened: (§2)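 Continuous culture of HepG2 cells with a membrane-impermeant DNA dye; rising fluorescence marks dead cells. Compound exposure lasted up to 40 h at 37 C, with reads every 8 h from 0 h.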

[6] = qHTS RealTime-Glo MT Cell Viability Assay in HepG2 cells - 32 hour (AID 1224877); note: nearly all actives have a fitted effect of over 55% in size; note: potency is the fitted concentration of half-maximal effect
Procedure, shortened: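 Tox21 10K library screened in qHTS format on HepG2 cells carrying RealTime-Glo reagents. Compounds were added after a 5 h preincubation, and the luminescent signal from continuous culture was measured repeatedly during 40 h treatment.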

[7] = A CellTox Green Cytotoxicity Assay to monitor cytotoxicity in HepG2 cells - 40 hour (AID 1224879); note: nearly all actives have a fitted effect of over 40% in size; note: potency is the fitted concentration of half-maximal effect
Procedure, shortened: as §2

[8] = qHTS RealTime-Glo MT Cell Viability Assay in HEK293 cells - 0 hour (AID 1224880); note: top concentration of the series differs between compounds; nearly all actives have a fitted effect of over 45% in size
Procedure, shortened: (§3)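 qHTS format; HEK293 cells with NanoLuc/prosubstrate reagent, 37 C/5% CO2 for 5 h pre-dosing; compounds 23 nL in DMSO; luminescence at each time point reflects viable cells.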

[9] = A CellTox Green Cytotoxicity Assay to monitor cytotoxicity in HepG2 cells - 24 hour (AID 1224878); note: nearly all actives have a fitted effect of over 45% in size; note: potency is the fitted concentration of half-maximal effect
Procedure, shortened: as §2

[10] = qHTS RealTime-Glo MT Cell Viability Assay in HEK293 cells - 40 hour (AID 1224874); conditions: RealTime-Glo luminescence; max response: stronger effect = lower value; note: nearly all actives have a fitted effect of over 50% in size; note: potency is the fitted concentration of half-maximal effect
Procedure, shortened: as §3
% is set by controls: 0 for no effect and ±100 for the full control effect.

c1ccc([C@H]2CN3CCSC3=N2)cc1
inactive: Potency [1] | Potency [2] | Potency [3] | Potency [4] | Potency [5] | Potency [6] | Potency [7] | Potency [8]

NCCCNCCSP(=O)(O)O
inactive: cytotoxicity increase [1] -10.4% [at 6.97 µM] | activity change, negative = cytotoxicity [2] 0.443% [at 6.97 µM] | viability change, negative = cytotoxic [3] 0.144% [at 6.97 µM] | cytotoxicity increase [5] -2.65% [at 6.97 µM] | cytotoxicity [9] -8.81% [at 6.97 µM] | cytotoxicity increase [7] -11.2% [at 6.97 µM] | activity change, negative = cytotoxicity [8] -1.72% [at 6.97 µM]

Brc1c(NC2=NCCN2)ccc2nccnc12
inactive: Potency [1] | Potency [2] | Potency [3] | Potency [5] | Potency [6] | Potency [9] | Potency [7] | Potency [8]

CN1C(=O)N(C)C(O)C1O (stereo not drawn)
inactive: Potency [1] | Potency [2] | Potency [3] | Potency [5] | Potency [9] | Potency [7] | Potency [8]

O=C(CCCN1CCN(c2ccccn2)CC1)c1ccc(F)cc1
inactive: Potency [1] | Potency [3] | Potency [4] | Potency [5] | Potency [9] | Potency [7] | Potency [8]

CCN(CC)CCNC(=O)c1cc(S(C)(=O)=O)ccc1OC
inactive: Potency [2] | Potency [3] | Potency [5] | Potency [6] | Potency [9] | Potency [7] | Potency [8]

C=CCCCCCCCCC=O
inactive: Potency [1] | Potency [2] | Potency [3] | Potency [4] | Potency [5] | Potency [6] | Potency [9] | Potency [7] | Potency [8]

CN(C)CCCN1c2ccccc2CCc2ccc(Cl)cc21
active: Potency [1] 49 µM and 26.8 µM | Potency [2] 43.6 µM | Potency [4] 49 µM and 23.9 µM | Potency [5] 54.9 µM and 21.3 µM | Potency [6] 49 µM and 23.9 µM | Potency [9] 38.9 µM and 23.9 µM | Potency [7] 34.7 µM and 23.9 µM

C[C@H]1C[C@@H](O)CC(C)(C)C1
inactive: Potency [2] | Potency [3] | max response [10] -10.6% | Potency [5] | Potency [6] | Potency [9] | Potency [7] | Potency [8]

c1ccc(CC2=NCCN2)cc1
inactive: Potency [1] | Potency [2] | Potency [3] | Potency [4] | Potency [5] | Potency [6] | Potency [7] | Potency [8]

C1OCOCO1
inactive: Potency [1] | Potency [2] | Potency [3] | Potency [4] | Potency [5] | Potency [9] | Potency [7] | Potency [8]

N#Cc1ccc(C2CCCc3cncn32)cc1 (stereo not drawn)
inactive: Potency [1] | Potency [2] | Potency [3] | Potency [4] | Potency [5] | Potency [6] | Potency [7] | Potency [8]

CC1=CC(C)C(C=O)CC1 (stereo not drawn)
inactive: Potency [1] | Potency [2] | Potency [3] | Potency [4] | Potency [5] | Potency [9] | Potency [7] | Potency [8]

O=[N+]([O-])c1ccc(F)cc1F
inactive: Potency [1] | Potency [2] | Potency [3] | Potency [5] | Potency [7] | Potency [8]

OC[C@]1(O)OC[C@@H](O)[C@H](O)[C@@H]1O
inactive: Potency [1] | Potency [2] | Potency [3] | Potency [5] | Potency [6] | Potency [7] | Potency [8]

CCN1CCC[C@H]1CNC(=O)c1cc(S(N)(=O)=O)ccc1OC
inactive: Potency [1] | Potency [2] | Potency [3] | Potency [5] | Potency [6] | Potency [9] | Potency [7] | Potency [8]

OC(CCN1CCCCC1)(c1ccccc1)C1CC2C=CC1C2 (stereo not drawn)
inactive: Potency [2] | Potency [3] | max response [10] -10.3% | Potency [4] | Potency [5] | Potency [6] | Potency [9] | Potency [7] | Potency [8]

N[C@@H](C(=O)N[C@@H]1C(=O)N2C(C(=O)O)=C(Cl)CS[C@H]12)c1ccccc1
inactive: cytotoxicity increase [1] 2.56% [at 6.97 µM] | activity change, negative = cytotoxicity [2] 12.8% [at 6.97 µM] | viability change, negative = cytotoxic [3] 3.66% [at 6.97 µM] | cytotoxicity increase [5] -14% [at 6.97 µM] | cytotoxicity [9] -20.4% [at 6.97 µM] | cytotoxicity increase [7] -14.3% [at 6.97 µM] | activity change, negative = cytotoxicity [8] 12.5% [at 6.97 µM]

O=C1CC2CC1C1CCCC21 (stereo not drawn)
inactive: Potency [2] | Potency [3] | max response [10] -4.86% | Potency [5] | Potency [6] | Potency [9] | Potency [7] | Potency [8]

CCCCCCCCCCCCN(CCCCCCCCCCCC)CCCCCCCCCCCC
inactive: Potency [1] | Potency [2] | Potency [3] | Potency [4] | Potency [5] | Potency [6] | Potency [7] | Potency [8]

O=C(CCCN1CCC(O)(c2cccc(C(F)(F)F)c2)CC1)c1ccc(F)cc1
active: Potency [2] 19 µM
inactive: Potency [1] | Potency [3] | Potency [4] | Potency [5] | Potency [6] | Potency [8]

CCCN1CCCC[C@H]1C(=O)Nc1c(C)cccc1C
inactive: Potency [1] | Potency [2] | Potency [3] | Potency [4] | Potency [5] | Potency [6] | Potency [9] | Potency [8]

CC(C)(c1ccc(O)cc1)c1ccc(O)cc1
inactive: Potency [3] | Potency [5] | Potency [6] | Potency [9] | Potency [7] | Potency [8]
active: Potency [10] 48 µM
inactive and 17.7 µM (active): Potency [1]

CN1N=C(C(N)=O)CCC1=O
inactive: Potency [1] | Potency [2] | Potency [3] | Potency [5] | Potency [9] | Potency [7] | Potency [8]
